# Reference: PubChem BioAssay (NCATS)
# Inconclusive results are not listed. A call without a number means that no potency is given here. Unmarked numbers belong to inactive results. Calls of active or inactive are those of the source. Unless noted, calls come from the whole dose curve; as a rule, active = well fitted curve in the direction sought with a large enough effect; inconclusive = small, poorly fitted or top-dose-only effect, or another doubt; inactive = no such curve, though single readings can be large; an effect the other way counts as inactive or inconclusive.
# Key:
# [1] = NCATS anti-infectives library activity on HEK293 viability as a counter-qHTS vs the C. elegans viability qHTS (AID 1745854)
# Outline: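 Cytotoxicity counter-screen to a worm viability qHTS: CellTiter-Glo luminescence read 10 min after reagent addition. Compounds (final up to 41.7 uM, a 1:5 dilution series) incubated 24 hr at 37C with 1,500 HEK293 cells per well; digitonin control.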
# [2] = target: Glutathione peroxidase 1 (Homo sapiens) (UniProt P07203); assay: Primary qHTS Assay for Inhibitors of Recombinant Selenoprotein Glutathione Peroxidase 1 (GPX1) (AID 1845191); note: nearly all actives have a fitted effect of over 65% in size
# Sequence of Glutathione peroxidase 1 (Homo sapiens) (P07203 whole entry, looked up): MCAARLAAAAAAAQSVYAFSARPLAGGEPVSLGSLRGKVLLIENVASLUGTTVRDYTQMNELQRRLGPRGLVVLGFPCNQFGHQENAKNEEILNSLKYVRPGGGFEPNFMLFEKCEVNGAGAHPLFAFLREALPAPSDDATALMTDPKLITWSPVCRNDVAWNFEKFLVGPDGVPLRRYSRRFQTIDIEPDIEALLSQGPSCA
# Outline: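 GPX1 10 nM, GR 100 nM, GSH 1 mM, NADPH 0.5 mM, CHP 0.5 mM (final). 30-min cpd preincubation, RT. Ex340/Em450 read t=0, t=15 min.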
# [3] = target: Phospholipid hydroperoxide glutathione peroxidase GPX4 (Homo sapiens) (UniProt P36969); assay: Primary qHTS Assay for Inhibitors of Recombinant Selenoprotein Glutathione Peroxidase 4 (GPX4) (AID 1845192); note: series mostly up to about 50 µM; nearly all actives have a fitted effect of over 65% in size
# Sequence of Phospholipid hydroperoxide glutathione peroxidase GPX4 (Homo sapiens) (P36969 whole entry, looked up): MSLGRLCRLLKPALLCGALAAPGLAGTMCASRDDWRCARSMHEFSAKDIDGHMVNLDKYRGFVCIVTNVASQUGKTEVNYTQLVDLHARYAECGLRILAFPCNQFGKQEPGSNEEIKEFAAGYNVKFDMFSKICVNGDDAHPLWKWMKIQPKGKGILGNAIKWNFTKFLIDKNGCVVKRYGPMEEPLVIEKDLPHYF
# Outline: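 qHTS, GR-coupled: GPX4 200 nM + cpd 30 min RT → GSH 1 mM, NADPH 0.5 mM, GR 100 nM → CHP 0.5 mM start; fluor 340/450 at t0 and t15 min; no-enzyme wells as control.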
# [4] = NCATS anti-infectives library activity on the primary C. elegans qHTS viability assay (AID 1745855; calls by dose curve; note: potency is the fitted concentration of half-maximal effect)
# Outline: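 GFP read-out by 488 nm laser cytometry at day 0, 3 and 7, gated on object perimeter, area and peak intensity, scored viability of PE254-GFP-FLuc worms exposed to compound in S medium with bacterial capsules at 21 °C.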
compound,measurement,setting,value
CC(C)(C)NC(=O)N[C@H](C(=O)N1C[C@H]2[C@@H]([C@H]1C(=O)NC(CC1CCC1)C(=O)C(N)=O)C2(C)C)C(C)(C)C (stereo partly drawn),Potency,[1],inactive
same,Potency,[2],inactive
same,Potency,[3],inactive
CC(C)c1nc(CN(C)C(=O)N[C@@H](CCN2CCOCC2)C(=O)N[C@H](CC[C@H](Cc2ccccc2)NC(=O)OCc2cncs2)Cc2ccccc2)cs1,Potency,[1],inactive
same,Potency,[4],23 µM (active)
same,Potency,[2],inactive
same,Potency,[3],inactive
NC(=O)[C@@H]1CC[C@@H]2CN1C(=O)N2OS(=O)(=O)O,Potency,[1],inactive
same,Potency,[2],inactive
same,Potency,[3],inactive
CCC(CC)[C@H](NC(C)=O)[C@@H]1[C@H](O)[C@@H](C(=O)O)C[C@H]1N=C(N)N,"activity change, negative = cytotoxicity",[1],-6.87% [at 0.334 µM]
same,"activity, negative = inhibition",[2],-7.9% [at 0.4 µM]
same,"activity change, negative = inhibition",[3],-9.13% [at 0.409 µM]
